# Measurements taken from PubChem BioAssay.
# Where “and” joins values, the source holds several entries; their conditions need not be identical. Equal values may be shown once. Calls of active or inactive are those of the source.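 How the source made its calls, unless noted: active means inhibition at or above 50% relative to wild type and mutant plate controls; inactive means inhibition below 50%.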
# Legend:
# [1] = inhibitors of TNFa-induced NFkB p65 translocation, primary screen, imaging, HUVEC, MLSMR starter and 10KST1 sets (AID 438;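 active means inhibition above 20% together with a positive visual image hit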;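 further: compound added about 3h40 before a 20 min TNFalpha stimulation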;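 on inhibition: signal is the nuclear over cytoplasmic p65 intensity ratio per well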); details: HUVEC TNFa-induced p65 nuclear translocation; cell count: measured here: nuclei count (cytotoxicity indicator), at 2.08 µM; inhibition: at 2 µM, stronger effect = higher value, 0% TNFa-plus-vehicle, 100% no-TNFa wells
# [2] = reduction of polyQ htt aggregates in cells – imaging, exon1htt(103Q)mCFP cells, high-content imaging, primary screen (AID 483;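 active means visual image review flags a hit and inhibition of aggregation exceeds 20%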;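 further: compound exposure lasted 3 days before fixation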;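 on nuclei count: percent of the per-plate median nuclei count of sample wells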); details: exon1htt(103Q)mCFP cell line, aggregate imaging, at 2 µM; inhibition of aggregation: stronger effect = higher value; nuclei count: measured here: cell count, toxicity
# [3] = endothelial E-selectin expression blockers – imaging, HUVEC, immunofluorescence, MLSMR starter and 10KST1 sets, primary screen (AID 487;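 active means visually confirmed hit in the image check and inhibition above 20%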;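 on inhibition: signal is fraction of cell area covered by stained E-selectin grains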;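 on nuclei count: 100% = median nuclei count of all wells on the same plate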); details: HUVEC TNFalpha-induced E-selectin immunofluorescence imaging, at 2 µM; inhibition: stronger effect = higher value; nuclei count: measured here: cell number, toxicity
# [4] = target: Voltage-gated potassium channel subunit beta-2 (Rattus norvegicus) (UniProt P62483); assay: inhibitors of rat Kvbeta2 reductase activity – biochemical, NADPH fluorescence, primary screen (AID 622;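 active means fluorescence slope higher than the sample average by over 3 SD, cut at about -0.22 in these data, passing the limit was not always enough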;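 further: slope of raw intensity against log time taken from 70 to 1610 s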); details: recombinant KvBeta, 4-cyanobenzaldehyde reduction, at 10 µM, stronger effect = higher value
# Voltage-gated potassium channel subunit beta-2 (Rattus norvegicus), sequence (P62483 whole entry, looked up): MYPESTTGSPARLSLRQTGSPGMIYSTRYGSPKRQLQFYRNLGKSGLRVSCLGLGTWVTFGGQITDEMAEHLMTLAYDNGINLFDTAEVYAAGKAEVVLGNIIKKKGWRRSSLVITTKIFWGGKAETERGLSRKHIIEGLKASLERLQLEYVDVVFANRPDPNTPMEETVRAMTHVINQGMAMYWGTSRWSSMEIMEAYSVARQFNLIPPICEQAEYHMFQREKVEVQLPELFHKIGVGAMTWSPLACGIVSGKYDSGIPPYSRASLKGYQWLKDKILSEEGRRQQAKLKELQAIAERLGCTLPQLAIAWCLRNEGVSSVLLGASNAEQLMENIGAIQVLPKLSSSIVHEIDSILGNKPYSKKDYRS
# [5] = target: Voltage-gated potassium channel subunit beta-2 (Rattus norvegicus) (UniProt P62483); assay: enhancers of rat Kvbeta2 NADPH turnover – biochemical, NADPH fluorescence, primary screen (AID 623;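 active means NADPH fluorescence slope more negative than the mean of all samples by about 3 SD, 99.7% confidence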;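 further: fluorescence intensity change per second fitted from 20 to 320 s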); details: Recombinant KvBeta, NADPH fluorescence decrease slope, 10 min; at 10 µM; stronger effect = lower value
# [6] = target: Muscarinic acetylcholine receptor M4 (Homo sapiens) (UniProt P08173); assay: M4-linked GIRK flux change, two-sided – cell-based, HEK293 M4/GIRK, thallium flux, BTC-AM, M4 allosteric agonist project, primary screen (AID 625;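 active means fluorescence slope after compound addition differing from the mean of all tested samples at 99.7% confidence, mostly higher but some lower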;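 further: thallium influx through GIRK channels coupled to M4 in HEK293 cells with BTC-AM dye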); details: at 10 µM, actives lie on both sides
# Muscarinic acetylcholine receptor M4 (Homo sapiens), sequence (P08173 whole entry, looked up): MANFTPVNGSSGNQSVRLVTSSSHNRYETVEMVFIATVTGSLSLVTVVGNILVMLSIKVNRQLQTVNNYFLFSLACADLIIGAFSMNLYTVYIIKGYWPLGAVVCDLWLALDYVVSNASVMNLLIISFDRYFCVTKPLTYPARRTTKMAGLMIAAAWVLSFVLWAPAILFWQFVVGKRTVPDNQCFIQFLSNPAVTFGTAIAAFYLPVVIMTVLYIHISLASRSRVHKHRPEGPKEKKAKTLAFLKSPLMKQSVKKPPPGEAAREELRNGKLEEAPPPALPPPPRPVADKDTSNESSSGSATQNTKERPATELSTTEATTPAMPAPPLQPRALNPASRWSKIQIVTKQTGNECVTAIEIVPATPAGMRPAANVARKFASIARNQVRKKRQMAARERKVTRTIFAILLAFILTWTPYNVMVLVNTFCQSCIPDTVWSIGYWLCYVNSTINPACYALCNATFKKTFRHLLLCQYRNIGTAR
# [7] = blockers of RIG-like receptor reporter activation – cell-based, Sendai virus stimulus, luciferase, 10K MLSCN set, TLR/RLR signaling modifier project, primary screen (AID 602276;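 active means inhibition at or above 50% at 10 µM; inactive means inhibition below 50%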;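 further: firefly luciferase from ISG56 promoter only with Renilla not read in this screen; 0% = Sendai virus plus DMSO and 100% = medium plus DMSO without virus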); details: HEK293 RL24 IRF3 luciferase reporter, at 10 µM, stronger effect = higher value
# [8] = TLR3 IRF3 reporter activation blockers – cell-based, poly I:C stimulus, luciferase, 10K MLSCN set, primary screen (AID 602277;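 active means inhibition of the reporter signal at or above 50%; inactive means inhibition below 50%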); details: HEK293-TLR3 RL24 IRF3 luciferase reporter, at 10 µM, stronger effect = higher value
# [9] = loss of swimming-algae plug formation – whole organism, Chlamydomonas reinhardtii, WT vs cilia-less mutant, absorbance, 96-well, primary screen (AID 463189); details: Chlamydomonas reinhardtii gravitaxis, OD600 absorbance, 2 days; at 10 µM; stronger effect = higher value;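 further: 0% = wild type cc124 cells in DMSO and 100% = ciliumless bld1 mutant cells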
# [10] = Primary imaging screen for DUSP6 inhibitors that restore phospho-Erk in transfected HeLa cells, chemical complementation (AID 609;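 active means compounds giving at least 50% inhibition in the cell-based MKP-3 phosphatase rescue imaging test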;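 on inhibition: phospho-Erk level distribution per well compared with pooled transfected vehicle control wells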); details: HeLa MKP-3 transfected, phospho-Erk imaging KS statistic, at 10 µM, cells stimulated with TPA for 15 min
# [11] = target: Dual specificity protein phosphatase 6 (Homo sapiens) (UniProt Q16828); assay: as above; details: HeLa MKP-3 transfected, phospho-Erk imaging KS statistic; at 10 µM; stronger effect = higher value; cells stimulated with TPA for 15 min
# Dual specificity protein phosphatase 6 (Homo sapiens), sequence (Q16828 whole entry, looked up): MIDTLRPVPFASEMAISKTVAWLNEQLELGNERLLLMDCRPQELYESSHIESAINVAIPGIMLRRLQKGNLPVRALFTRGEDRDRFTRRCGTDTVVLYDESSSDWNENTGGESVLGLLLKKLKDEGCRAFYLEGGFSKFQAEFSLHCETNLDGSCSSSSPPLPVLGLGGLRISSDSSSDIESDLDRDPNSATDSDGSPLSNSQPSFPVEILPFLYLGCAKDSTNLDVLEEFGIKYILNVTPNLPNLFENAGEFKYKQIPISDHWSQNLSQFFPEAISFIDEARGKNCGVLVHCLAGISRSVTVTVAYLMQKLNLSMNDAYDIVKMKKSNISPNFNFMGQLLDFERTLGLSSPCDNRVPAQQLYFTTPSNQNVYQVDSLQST
# [12] = target: Alpha-2C adrenergic receptor (Homo sapiens) (UniProt P18825); assay: compounds altering alpha2C-coupled GIRK flux – cell-based, HEK293 alpha2C/GIRK1/2, thallium flux, primary screen (AID 624;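 active means fluorescence slope after compound addition differing from the mean of all screened samples at 99.7% confidence, in either direction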;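 further: slope of fluorescence ratio to pre-addition baseline per second over 15 to 24 s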); details: thallium flux BTC fluorescence, at 10 µM, actives lie on both sides
# Alpha-2C adrenergic receptor (Homo sapiens), sequence (P18825 whole entry, looked up): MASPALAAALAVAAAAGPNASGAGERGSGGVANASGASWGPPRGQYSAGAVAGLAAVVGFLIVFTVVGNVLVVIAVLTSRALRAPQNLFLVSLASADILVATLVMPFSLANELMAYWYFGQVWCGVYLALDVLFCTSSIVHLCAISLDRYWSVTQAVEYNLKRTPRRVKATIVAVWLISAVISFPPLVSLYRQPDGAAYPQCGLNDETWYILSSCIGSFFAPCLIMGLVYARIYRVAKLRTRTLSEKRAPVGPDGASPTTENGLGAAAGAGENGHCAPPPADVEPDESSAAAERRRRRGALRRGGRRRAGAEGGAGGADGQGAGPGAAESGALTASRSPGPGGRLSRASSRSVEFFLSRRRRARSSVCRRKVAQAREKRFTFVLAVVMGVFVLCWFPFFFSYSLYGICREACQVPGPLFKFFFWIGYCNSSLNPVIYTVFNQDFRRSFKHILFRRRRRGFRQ
# [13] = inhibitors of larval lipid processing in zebrafish, primary screen, whole organism, PED6 fluorescence, gall bladder and intestine (AID 686;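 active means a full or partial loss of lipid-probe fluorescence in the fish gall bladder, intestine or both, judged by eye; inactive means no fluorescence loss, or compound toxic to the fish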;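 further: larvae 5 to 7 days old with five fish per well; signal comes from phospholipase A2 cleavage of quenched PED6 carried via bile; overnight exposure to compound and PED6 before scoring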); details: Zebrafish larvae PED6 lipid processing, fluorescence scoring; screened at 20 µM (by protocol)
compound,measurement,setting,value
O=C1NC(c2ccccc2)(C(F)(F)F)SC2=NCCCN12 (stereo not given),cell count,[1],429
same,inhibition,[1],4.8% (inactive)
same,inhibition of aggregation,[2],12.3% (inactive)
same,nuclei count,[2],106%
same,nuclei count,[3],154%
same,fluorescence slope,[4],-0.482 (inactive)
same,NADPH fluorescence slope,[5],4.2e-05 (inactive)
same,fluorescence slope,[6],0.00455 (inactive)
same,inhibition,[7],-6.22% (inactive)
same,inhibition,[8],-13.6% (inactive)
NCCCNCCCCNCCCN,inhibition,[9],-2.56% (inactive)
CCn1cc(C(=O)O)c(=O)c2cc3c(cc21)OCO3,inhibition,[9],1.71% (inactive)
N[C@@H](Cc1cnc[nH]1)C(=O)O,inhibition,[9],-1.75% (inactive)
CCn1cc(C(=O)O)c(=O)c2ccc(C)nc21,cell count,[1],578
same,inhibition,[1],-2.8% (inactive)
same,inhibition,[3],-83.2% (inactive)
same,nuclei count,[3],111%
same,z-score,[10]; measured here: cell density z-score,2.22
same,z-score,[10]; measured here: nuclear c-Myc green intensity z-score,-0.0952
same,z-score,"[10]; measured here: nuclear pErk red intensity z-score, stronger effect = higher value",0.302
same,inhibition,[11],5.42% (inactive)
same,fluorescence slope,[4],-0.455 (inactive)
same,NADPH fluorescence slope,[5],-3.9e-05 (inactive)
same,slope,[12],0.00465 (inactive)
same,outcome,[13],inactive
same,inhibition,[7],15.8% (inactive)
same,inhibition,[8],40.1% (inactive)
NC(=S)c1ccc[n+]([C@@H]2O[C@@H](COP(=O)([O-])OP(=O)(O)OC[C@H]3O[C@@H](n4cnc5c(N)ncnc54)C(OP(=O)(O)O)[C@H]3O)C(O)C2O)c1 (stereo not given in full),inhibition,[9],6.21% (inactive)
CCN1CCCC1CNC(=O)c1cc(S(N)(=O)=O)ccc1OC (stereo not given),inhibition,[9],2.91% (inactive)
O=C(N[C@@H](Cc1ccccc1)C(=O)CCl)OCc1ccccc1,inhibition,[9],0.05% (inactive)
N[C@@H](COP(=O)(O)O)C(=O)O,inhibition,[9],2.62% (inactive)
C=C[C@H]1CN2CCC1C[C@H]2[C@H](O)c1ccnc2ccc(OC)cc12 (stereo not given in full),inhibition,[9],-14.7% (inactive)
CCC1(O)CC2CN(CCc3c([nH]c4ccccc34)[C@@](C(=O)OC)(c3cc4c(cc3OC)N(C=O)C3[C@]45CCN4CC=C[C@@](CC)([C@@H](OC(C)=O)[C@]3(O)C(=O)OC)[C@H]45)C2)C1 (stereo not given in full),inhibition,[9],1.07% (inactive)
C[C@@H]1C(=O)NC2=Nc3cccc(Cl)c3CN21,inhibition,[9],1.72% (inactive)
C[N+](C)(C)CCCCCC[N+](C)(C)C,inhibition,[9],5.27% (inactive) and -2.94% (inactive)
CCN(CC)CCOC(=O)c1ccc(N)cc1,inhibition,[9],-0.871% (inactive)
COc1cccc(OC)c1OCCNCC1COc2ccccc2O1 (stereo not given),inhibition,[9],0.114% (inactive)
Cc1[nH]c(=O)c(C#N)cc1-c1ccncc1,inhibition,[9],8.79% (inactive)
Nc1cc(Cl)c(NC2=NCCN2)c(Cl)c1,inhibition,[9],-3.5% (inactive)
COc1cccc(OC)c1OCCNCC1CSc2ccccc2O1 (stereo not given),inhibition,[9],10.3% (inactive)
Cc1c(CC(C)(C)C(=O)O)n(Cc2ccc(Cl)cc2)c2ccc(F)cc12,inhibition,[9],1.93% (inactive)
CC(=O)N1CCN(c2ccc(OC[C@H]3CO[C@](Cn4ccnc4)(c4ccc(Cl)cc4Cl)O3)cc2)CC1,inhibition,[9],74.8% (active)
C[C@@H](NC(=O)/C(C#N)=C/c1ccc(O)c(O)c1)c1ccccc1,inhibition,[9],4.46% (inactive)
C[N+](C)(C)CC=O,inhibition,[9],5.9% (inactive)
N[C@H](C(=O)O)[C@H]1C[C@@H]1C(=O)O,inhibition,[9],2.25% (inactive)
Nc1cc(=O)[nH]c(N)n1,inhibition,[9],-17.2% (inactive)
CC#CCOC(=O)c1c(C)nc2sc3c(c2c1N)CCC(O)C3 (stereo not given),inhibition,[9],11.7% (inactive)
CC(N)=NCCC[C@H](N)C(=O)O,inhibition,[9],5.15% (inactive)
CC1(C)NC(=O)N(c2ccc([N+](=O)[O-])c(C(F)(F)F)c2)C1=O,inhibition,[9],0.277% (inactive)
CC(CN(C)C)CN1c2ccccc2CCc2ccccc21 (stereo not given),inhibition,[9],1.33% (inactive)
C#CCN(C)CCCOc1ccc(Cl)cc1Cl,inhibition,[9],24.1% (inactive)
C[C@H]1CC2C3CCC4=CC(=O)C=C[C@]4(C)[C@@]3(Cl)[C@@H](O)C[C@]2(C)[C@@]1(O)C(=O)CO (stereo not given in full),inhibition,[9],-2.71% (inactive)
CC(C)C1C2CCC(C2)C1N (stereo not given),inhibition,[9],3.56% (inactive)
CCCCOC(=O)NS(=O)(=O)c1sc(CC(C)C)cc1-c1ccc(Cn2c(CC)nc3c(C)cc(C)nc32)cc1,inhibition,[9],10.7% (inactive)
COc1cc(OC)c(/C=C2/C(=O)Nc3ccccc32)c(OC)c1,inhibition,[9],6.51% (inactive)
